# According to PubChem BioAssay (Tox21):
# Inconclusive results are not listed. Activity calls are given as the source filed them. The call rests on the fitted dose curve; in most records, active means well fitted cell-killing curve with a large enough effect in the repeat runs; inconclusive means weak or mixed curves, or effect the other way; inactive means flat fitted curve, though single readings scatter.
# Test: qHTS assay to identify small molecule antagonists of the androgen receptor (AR) signaling pathway using the MDA cell line in the presence of 0.5 nM R1881 - cell viability counter screen (AID 1259242); further: nearly all actives have a fitted effect of over 45% in size
# Conditions: MDA-kb2 viability, CellTiter-Fluor protease fluorescence, 16 h; series mostly up to 92.4 µM
# Text: U.S. Tox21 Program National Center for Advancing Translational Sciences [NCATS] NIH Chemical Genomics Center [NCGC] U.S. Environmental Protection Agency [EPA] National Institutes of Environmental Health Sciences [NIEHS] National Toxicology Program [NTP] U.S. Food and Drug Administration [FDA] Tox21 Assay Overview: Androgen receptor (AR) is an important member of the nuclear receptor family. Its signaling plays a critical role in AR-dependent prostate cancer and other androgen related diseases. Considerable attention has been given in the past decades to develop methods to study and screen for the environmental chemicals that have the potential to interfere with metabolic homeostasis, reproduction, developmental and behavioral functions. Therefore AR binding assay for screening androgen antagonists can be used to identify potential endocrine disruptors. MDA-kb2 cells (from ATCC, deposited by Wilson et al.) were used to screen for AR inhibitors against Tox21 compound libraries. These cells are human breast carcinoma cells that were stably transfected with a luciferase reporter gene under control of the MMTV promoter that contains response elements for both androgen receptor (AR) and glucocorticoid receptor (GR). The current screening for identification of AR inhibitors against Tox21 libraries used lower concentration of (0.5 nM) R1881 as a stimulator. The cytotoxicity of the Tox21 compound libraries against MDA-kb2 cell line was tested by measuring live-cell protease activity using CellTiter-Fluor assay in the same wells.
# Tox21 Assay Protocol Summary: MDA-kb2 cells (cells cultured without CO2) were dispensed at 3,000 cells/well in 4 uL of culture medium into white wall/solid-bottom 1536-well plates (Corning Life Sciences, Corning, NY) using a Multidrop Combi (ThermoFisher Scientific, Waltham, MA) dispenser. After the assay plates were incubated at a 37C and 0% CO2 for 5 hr, 23 nL of compounds dissolved in DMSO, positive controls or DMSO only was transferred to the assay plate by a Pintool station (Kalypsys, San Diego, CA). The transfer of compounds was followed by the addition of 1 uL of 0.5 nM (final concentration) agonist (R1881)/culture medium using a Flying Reagent Dispenser (FRD, Aurora Discovery, San Diego, CA). The plates were incubated at 37C and 0% CO2 for 16 hr. For cytotoxicity assay, 1 uL of CellTiter-Fluor reagent (Promega Corporation, Madison, WI) was added to each well using the FRD and after 30 min incubation at 37C and 0% CO2, The fluorescence intensity was measured using ViewLux plate reader (PerkinElmer, Shelton, CT).
# On the % scale 0 is the no-effect control and ±100 the full control effect.
Structure (SMILES),outcome,"viability change, negative = cytotoxic"
CN(C)CCOC(=O)C(c1ccccc1)C1(O)CCCC1 (stereo not given),inactive,
Cc1ccccc1C(N)=O,inactive,
OCC1CCC(CO)CC1 (stereo not given),inactive,
O=Cc1cc2ccccc2o1,inactive,
NCC1(Cc2noc(=O)[nH]2)CCCCC1,inactive,
Cc1cccc(Cl)c1,inactive,
Cc1ccc(N)cc1S(=O)(=O)O,inactive,
CCOC(CN1CCN(CC(C)C(=O)c2ccccc2)CC1)c1ccccc1 (stereo not given),,-2.37% [at 19 µM] (inactive)
CC1OCCC1=O (stereo not given),inactive,
OCC1(CO)COCOC1,inactive,
CCCCCc1cccc(=O)o1,inactive,
CC(C)(CO)C(O)C(=O)NCCCO (stereo not given),inactive,
C=CC(=O)CCCCC,inactive,
CC(C)NC(=O)c1ccc(C=O)cc1,inactive,
O=C(Cl)c1ccccc1[N+](=O)[O-],inactive,
CN1CCOC(c2ccccc2)c2ccccc2C1 (stereo not given),inactive,
O/N=C/C=N/O,inactive,
CC(=O)O[C@H]1C[C@@H]2CC[C@@]1(C)C2(C)C,inactive,
CC1(C)O[C@H]2CC(=O)OC[C@]23[C@H]2CC[C@@]4(C)[C@H](c5ccoc5)OC(=O)[C@H]5O[C@]54[C@]2(C)C(=O)C[C@@H]13,inactive,
Cc1cc(C)c(C(=O)O)c(C)c1,inactive,

Structure (SMILES),outcome,"viability change, negative = cytotoxic"
C=CC/C=C/C,inactive,
CCCCCCCCCOC(=O)c1ccccc1C(=O)OCCCCCCCCC,inactive,
CCn1cc(C(=O)O)c(=O)c2cnc(N3CCCC3)nc21,,7.44% [at 8.39 µM] (inactive)
O=C(O)CONC(=O)c1ccccc1,inactive,
ONc1ccccc1,inactive,
O=S(=O)(O)c1ccc2c(N=Nc3ccc(S(=O)(=O)O)c4ccccc34)c(O)c(S(=O)(=O)O)cc2c1,,-14.9% [at 8.39 µM] (inactive)
CCC(=O)Oc1ccc2c(c1)CC[C@@H]1[C@@H]2CC[C@@]2(C)[C@H]1C[C@@H](OC(=O)CC)[C@@H]2OC(=O)CC,inactive,
Cc1ccc2c(c1)C(=O)c1ccccc1C2=O,inactive,
C[Si]1(C)O[Si](C)(C)O[Si](C)(C)O[Si](C)(C)O[Si](C)(C)O1,inactive,
C=CCCCCCCCC,inactive,
COC(=O)CCCCC(CCSS/C(CCO)=C(\C)N(C=O)Cc1cnc(C)nc1N)SC(C)=O (stereo not given),inactive,
CCCCCCCCCCCCCCCCCC#N,inactive,
N[C@@H](Cc1ccc(O)cc1)C(=O)O,,0.626% [at 8.39 µM] (inactive)
O=C1CCC(=O)N1Cl,inactive,
CC(C)NCC(O)c1ccc2ccccc2c1 (stereo not given),inactive,
CC1(C)Cc2cccc(N)c2O1,inactive,
CC1(C)Oc2ccc(C#N)cc2[C@@H](N2CCCC2=O)[C@@H]1O,inactive,
COC(=O)c1cccc(Cl)c1,inactive,
CCN1CCCC1CN (stereo not given),inactive,
N#CCC(=O)NN,inactive,
